Experimental data published in PubChem BioAssay (NCI).
This is part of a sample that, as a whole, favours compounds with a hit. Of some 83,000 tested, about 20% had one in any assay.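 Activity criterion: percent growth below 10, measured after cells in 96-well plates were exposed to a single compound concentration for 48 hours.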 Active and inactive are the calls of the source.

Tested on: EKVX NSCLC
Assay: NCI-60 one-dose screen, 48 h (100 = growth as untreated, 0 = no growth, -100 = all killed)
Details: 10 µM unless noted
Protocol: Growth inhibition of the EKVX human Non-Small Cell Lung tumor cell line is measured as a screen for anti-cancer activity. Cells are grown in 96 well plates and exposed to the test compound for 48 hours. Compounds are tested at a single concentration, which is 10^-5 M for most compounds. The reported endpoint is percent growth (GI% or GIPRCNT), where numbers from 0 - 100% represent growth inhibition, and numbers from -100% - 0 represent cell death. For example, a value of 40 represents 60% growth inhibition. A value of 0 means no net growth occurred over the course of the experiment. A value of -40 indicates 40% of cells at the beginning of the experiment died by the end of the experiment. A value of -100 means all cells are dead at the end of the experiment.
NCI-60 Human Tumor Cell Lines Screen was performed using the standard one-dose NCI protocol, which is described in more detail at https://dtp.cancer.gov/discovery_development/nci-60/default.htm.
Compounds with GIPRCNT values below 10 were considered active. Activity score was based on GIPRCNT using the following formula: […]
Score is 0 for GIPRCNT values of 100 or above, 50 for GIPRCNT values of 0, and 100 for GIPRCNT values of -100.

SMILES | growth
CC(C)OC(=O)N1CCOCC1 | 126% (inactive)
O=C1/C(=C/c2ccc([N+](=O)[O-])cc2)CN(C(=O)CCN2CCC(=NO)CC2)C/C1=C\c1ccc([N+](=O)[O-])cc1 | -31.9% (active)
C=C[C@@H]1C[C@@H]2Cc3cc(F)ccc3N1O2 | 110% (inactive)
O=c1ccn(C2CC(O)C(O)C(CO)O2)c(=O)[nH]1 (stereo not given) | 110% (inactive)
COc1cccc(/C=C/C(=O)Nc2cc(OC)c3c(c2)OCO3)c1 | 92.4% (inactive)
COc1ccc(-c2cc(-c3ccccc3)nc(SCCCC(=O)NO)n2)cc1OC | 8.24% (active)
CC(C)(C)n1cc(-c2ccnc(NCCCNS(=O)(=O)c3ccc(Br)cc3)c2)c(-c2cccc(O)c2)n1 | 50.1% (inactive)
CNc1ccc(Br)c2c1C(=O)c1ccccc1C2=O | 115% (inactive)
CC(C)CC1NC(C)(C)CO1 (stereo not given) | 123% (inactive)
COc1ccc(/C=C2\Oc3cc(OCCCN4CCCC4)ccc3C2=O)c(OC)c1 | 96.1% (inactive)
COc1cc(-c2ncn(/C=C\C(=O)OC(C)C)n2)cc(C(F)(F)F)c1 | 43.6% (inactive)
CCOC(=O)c1cn2c3c(cccc3c1=O)C(=O)/C(=C/c1cccc(Cl)c1Cl)C2 | 99.3% (inactive)
CCOC(=O)c1ccc(NC(=O)N2CC(C)OC(C)C2)cc1 (stereo not given) | 108% (inactive)
N/C(=N\C(N)=N\c1nc2ccccc2s1)c1cccc(Br)c1 | 73.2% (inactive)
O=C(O)c1nc(-c2ccccc2)oc1N1CCOCC1 | 104% (inactive)
N#Cc1c(Nc2ccccc2)nc2n(c1=O)-c1ccccc1Sc1ccccc1-2 | 73% (inactive)
Cc1c(C(=N)C(C#N)C#N)c(=N)oc2c1ccc1ccccc12 | 26.9% (inactive)
COc1cc(NC(=O)SC2=NCCS2)cc(OC)c1 | 113% (inactive)
NC(N)=Nc1nc2ccccc2o1 | 109% (inactive)
Cc1nn(-c2ccc(Cl)cc2)c2ncnc(N/N=C/c3cccc([N+](=O)[O-])c3)c12 | 84% (inactive)

SMILES | growth
Cc1ccc(S(=O)(=O)n2cc(C(=O)C(=O)Nc3ccncc3)c3ccccc32)cc1 | 55.8% (inactive)
Nc1cccc(Cl)c1N | 92% (inactive)
C=C1CCC2C(C)(CO)C(O)CCC2(C)C1CC(NCc1ccccc1)C1=CCOC1=O (stereo not given) | 100% (inactive)
COc1ccc(C2=C(c3cc(OC)c(OC)c(OC)c3)C(=O)CC2)cc1 | 40% (inactive)
Cc1ccc(C(=O)C2=Cc3cc4ccccc4n3Cc3cnnn32)cc1 | 107% (inactive)
Nc1ncnc2c1c(-c1ccc(Oc3ccccc3)cc1)nn2C[C@@H]1SSC[C@@H]1O | 25.2% (inactive)
CCOc1cc2c(Cl)ncnc2c(OCC)c1OCC | 88.4% (inactive)
Cc1cc(C2=NNC(=O)Cc3cc4c(cc32)OCCO4)cc(C)c1N | 59.6% (inactive)
CCN(CC)CCCC(C)Nc1c2ccc(Cl)cc2nc2cc(OC)c(OC)cc12 (stereo not given) | 53.7% (inactive)
O=C(O)C1CCCCN1c1nc(Cl)nc(Cl)n1 (stereo not given) | 99.8% (inactive)
CCOC(=O)/C(C#N)=C1/C(=O)Nc2ccccc21 | 117% (inactive)
CCN(CC)CCOc1ccc(Cl)c(C)c1 | 111% (inactive)
COc1ccc(-c2nc(/C=N/Nc3cc(C)nc4ccc(Br)cc34)c(C)o2)cc1 | -8.99% (active)
O=C1c2c(Cl)c(Cl)c(Cl)c(Cl)c2C(=O)C2(Cl)CC=CCC12Cl (stereo not given) | 98.7% (inactive)
C/C=C/C1=CN2C(=O)c3cc(OC4OC(C)C(NC)C(C)(O)C4O)c(C)cc3N=C[C@@H]2C1 (stereo not given in full) | 6.04% (active)
CC(C)(C)n1cc(-c2ccnc(NCCCNS(=O)(=O)c3ccc(Cl)cc3)c2)c(-c2cccc(O)c2)n1 | 20.5% (inactive)
COc1ccc(N=Cc2c(O)ccc3c2oc2cc(Cl)c(O)c(Cl)c23)cc1 | 108% (inactive)
Cc1ccc(/C=C2\CN(C(=O)CCN3CCC(=NO)CC3)C/C(=C\c3ccc(C)cc3)C2=O)cc1 | 8.39% (active)
COc1cccc(-c2nc3sccn3c2-c2ccnc(NCCCNS(=O)(=O)c3ccc(C(F)(F)F)cc3)c2)c1 | 46% (inactive)
COc1cc(/C=C/C(=O)N2CCN(C(=O)/C=C/c3cc(OC)c(OC)c(OC)c3)CC2)cc(OC)c1OC | 114% (inactive)
